The text below walks through data of PubChem BioAssay.

Assay [1] is described as follows: growth inhibition of DIPG glioma cells, dose response, cell-based, SU-DIPG-XVII, MIPE5.0, CellTiter-Glo, qHTS (AID 1347060).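 For AC50: cells exposed to compound for 48 hours before viability readout.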 The conditions noted are these: SU-DIPG-XVII viability, CellTiter-Glo ATP luminescence. In general terms: In ATP-based viability assays light output follows the ATP content of the culture.
Assay [2] can be described thus: growth inhibition of DIPG glioma cells, dose response, cell-based, SU-DIPG-XIII, MIPE5.0, CellTiter-Glo, qHTS (AID 1347064; cut-off not given, nearly all actives have AC50 up to about 23 µM;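 for AC50: cells exposed to compound for 48 hours before the viability read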). Particulars: SU-DIPG-XIII viability, CellTiter-Glo ATP luminescence.
The nature of assay [3]: viability loss in pontine glioma line – cell-based, SU-DIPG-XXV, MIPE5.0, CellTiter-Glo, qHTS, dose response (AID 1347065).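 Note: cells exposed to compound for 48 hours before ATP readout.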 Particulars: CellTiter-Glo ATP luminescence.
Assay [4] is described as follows: JHH-DIPG-1 glioma cell viability, MIPE5.0 library, CellTiter-Glo luminescence, qHTS (AID 1347067).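 Note: cells exposed to compound for 48 hours before readout.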 The conditions noted are these: JHH-DIPG-1 glioma viability, CellTiter-Glo ATP luminescence.
A short description of assay [5]: SU-DIPG-VI glioma cell viability, MIPE4.0 library, CellTiter-Glo luminescence, qHTS (AID 1347066; cut-off not given, nearly all actives have AC50 up to about 30 µM;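 note: cells exposed to compound for 48 hours before readout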). Particulars: CellTiter-Glo ATP luminescence.
Assay [6] in a line: SU-DIPG-XXV glioma cell viability, MIPE5.0 library, qHTS (AID 1347068; cut-off not given, nearly all actives have IC50 up to about 30 µM;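 for IC50: cells exposed to compound for 48 hours before viability readout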). A general note: qHTS replaces the single test concentration by a dilution series.
Assay [7] is described as follows: sensitizers of A549 cells to miR-34 induction, primary screen, imaging, A549 dox-inducible miR-34, nuclei and caspase counts (AID 1347080;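 active = compounds whose cell count with miR-34 switched on is under 0.7 times the count with it off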). Particulars: A549 miR-34 inducible, Hoechst nuclei count, 48 h.
A short description of assay [8]: survival rescue of mitochondrial mutant cells in low glucose, primary screen, MELAS cybrids, Rieske KO mouse fibroblasts, CellTiter-Glo (AID 1508586;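 active = mean z-score across replicates of 1.96 or higher in either the MELAS or the Rieske mutant cell line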;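 note: z relative to plate mean and SD of compound and empty wells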).
The nature of assay [9]: ovarian cancer cell viability with rucaparib, profiling panel, oncology-focused library, rucaparib conditional (AID 1508598;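 active = normalized viability below 100% at a tested concentration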). The conditions noted are these: patient-derived ovarian cancer cells, CellTiter-Glo viability, 144 h, stronger effect = lower value.
The mark [10] stands for this setting: stronger effect = lower value, cell number ratio, induced over uninduced.
Setting [11] is: measured here: relative caspase fold change +Dox/-Dox.
Setting [12] is: measured here: total cells with miR-34 induction, stronger effect = lower value.
The mark [13] stands for this setting: measured here: total cells without miR-34 induction.
Setting [14] is: MELAS cybrid survival, CellTiter-Glo 48 h, stronger effect = higher value.
[15] abbreviates: Rieske KO mouse fibroblast survival, CellTiter-Glo 72 h.

Results filed as inconclusive are left out. Activity calls are given as the source filed them. Unless noted, no cut-off is given here; in the data, nearly all actives have AC50 up to about 26 µM.

One may read the AC50 as the midpoint of the concentration-response curve, whichever way the signal moves. As to `Cc1ccc(NC(=O)c2ccc3c(c2)OCCO3)cc1NC(=O)c1ccc2nc(OCCN3CCCC3)ccc2c1`, the AC50 was 0.129 µM (active) in [1], 0.229 µM (active) in [2], 0.0645 µM (active) in assay [3] and 0.204 µM (active) in assay [4].
`COc1cc(-c2nn(C3CCC(N4CCN(C(C)=O)CC4)CC3)c3ncnc(N)c23)ccc1NC(=O)c1cc2ccccc2n1C` (stereo unspecified): the AC50 in assay [1] is 3.72 µM (active); in assay [2] it was 7.42 µM (active); in assay [3], 4.17 µM (active); in [4], 7.42 µM (active). In addition, the outcome in assay [5] and in assay [6] was inactive.
Turning to `COc1cc(OC)cc(N(CCNC(C)C)c2ccc3ncc(-c4cnn(C)c4)nc3c2)c1`, the AC50 in assay [1] is 0.0661 µM (active); in [2], 0.0661 µM (active); in assay [3] it was 0.0833 µM (active).
On to `CC1(C)OCCn2c1nc1c(N3CCOCC3)nc(-c3cnc(N)nc3)nc12`, for which the AC50 in [1] was 3.72 µM (active); in assay [2] it was 1.86 µM (active); in [3] it was 1.48 µM (active); in assay [4], 1.32 µM (active).
For `COc1cc(OC)cc(N2CCN(C(=O)Nc3nc4cc(F)ccc4nc3OC)CC2)c1`, the AC50 in assay [1] was 0.833 µM (active); in assay [2], 2.63 µM (active); in assay [3] it was 1.48 µM (active); in assay [4], 1.32 µM (active).
As to `Cc1cc(-c2ccc(CC(=O)Nc3ccc(-c4cccnc4)cc3)cc2)ccn1`, the call in [1], in assay [2], in [3], in [5], in assay [4] and in [6] was inactive. The fold change is 0.957 (inactive) in assay [7] (setting [10]) and 0.839 in assay [7] (setting [11]). The cell count in assay [7] (setting [12]) amounted to 7810; in assay [7] (setting [13]), 8160. Moreover, the z-score in [8] (setting [14]) is -0.327 (inactive); in assay [8] (setting [15]) it was -0.153.
Turning to `COc1ccc(S(=O)(=O)NCc2ccc(C(=O)NCCc3ccc(Cl)cn3)cc2)cc1`, the molecule was called inactive in [1], in assay [2], in [3] and in assay [4].
Consider `CC(C)(C)NC(=O)c1cncn1C1CCN(c2ccc(-c3nnc(C(F)(F)F)o3)cn2)CC1`, for which the values for the AC50 in [1], in [2] and in assay [3] were 10.5 µM (active), 5.9 µM (active) and 1.48 µM (active), respectively.
As to `Cc1ccc(C(=O)OCc2ccc([C@@H](CN)C(=O)Nc3ccc4cnccc4c3)cc2)c(C)c1`, the figures for the AC50 in assay [1], in assay [2] and in [3] were 12.9 µM (active), 14.4 µM (active) and 9.1 µM (active), respectively.
For the molecule `CCc1nc(C(N)=O)c(Nc2ccc(N3CCC(N4CCN(C)CC4)CC3)c(OC)c2)nc1NC1CCOCC1`, the AC50 in [1] was 2.35 µM (active); in assay [2], 1.18 µM (active); in assay [3], 0.833 µM (active); in assay [4] it was 0.934 µM (active).
A word on the viability: it is a read-out of living cells in per cent, often relative to untreated cells. Consider `COCCOc1nc(-c2ccc(Cl)c(Cl)c2)n(-c2ccc(NC(=O)CCl)cc2)n1`, for which the AC50 in [1] is 1.32 µM (active); in [2], 2.63 µM (active); in assay [3] it was 2.95 µM (active); in assay [4], 2.63 µM (active). For the same molecule, the molecule was classed as inactive in [5] and in [6]. Further, the values for the fold change in assay [7] (setting [10]) and in [7] (setting [11]) were 1.14 (inactive) and 0.519, respectively. For the same molecule, the cell count in assay [7] (setting [12]) amounted to 3760; in [7] (setting [13]) it was 3290. The z-score in [8] (setting [14]) is -0.782 (inactive); in [8] (setting [15]), -7.88. Moreover, the viability in [9] (at 0.000305 µM, OCI-C5x cells, with rucaparib 10 µM, 100% = cells with rucaparib alone) is 125% (inactive); in assay [9] (at 0.000305 µM, OCI-C5x cells, without rucaparib) it was 115% (inactive); in assay [9] (at 0.000305 µM, OCI-P5x cells, with rucaparib 20 µM, 100% = cells with rucaparib alone) it was 104% (inactive); in assay [9] (at 0.000305 µM, OCI-P5x cells, without rucaparib), 105% (inactive); in assay [9] (at 0.00122 µM, OCI-C5x cells, with rucaparib 10 µM, 100% = cells with rucaparib alone), 131% (inactive); in [9] (at 0.00122 µM, OCI-C5x cells, without rucaparib), 104% (inactive). Further, the viability in assay [9] (at 0.00122 µM, OCI-P5x cells, with rucaparib 20 µM, 100% = cells with rucaparib alone) was 93.4% (active); in assay [9] (at 0.00122 µM, OCI-P5x cells, without rucaparib), 103% (inactive); in assay [9] (at 0.00488 µM, OCI-C5x cells, with rucaparib 10 µM, 100% = cells with rucaparib alone), 131% (inactive); in [9] (at 0.00488 µM, OCI-C5x cells, without rucaparib), 113% (inactive); in assay [9] (at 0.00488 µM, OCI-P5x cells, with rucaparib 20 µM, 100% = cells with rucaparib alone), 105% (inactive); in [9] (at 0.00488 µM, OCI-P5x cells, without rucaparib), 99.8% (active). Besides, the viability in assay [9] (at 0.0195 µM, OCI-C5x cells, with rucaparib 10 µM, 100% = cells with rucaparib alone) was 114% (inactive); in assay [9] (at 0.0195 µM, OCI-C5x cells, without rucaparib) it was 106% (inactive); in [9] (at 0.0195 µM, OCI-P5x cells, with rucaparib 20 µM, 100% = cells with rucaparib alone) it was 103% (inactive); in [9] (at 0.0195 µM, OCI-P5x cells, without rucaparib) it was 100% (inactive); in assay [9] (at 0.0781 µM, OCI-C5x cells, with rucaparib 10 µM, 100% = cells with rucaparib alone), 125% (inactive); in assay [9] (at 0.0781 µM, OCI-C5x cells, without rucaparib), 111% (inactive). Besides, the viability in assay [9] (at 0.0781 µM, OCI-P5x cells, with rucaparib 20 µM, 100% = cells with rucaparib alone) was 95.6% (active); in assay [9] (at 0.0781 µM, OCI-P5x cells, without rucaparib) it was 97.3% (active); in [9] (at 0.313 µM, OCI-C5x cells, with rucaparib 10 µM, 100% = cells with rucaparib alone), 124% (inactive); in assay [9] (at 0.313 µM, OCI-C5x cells, without rucaparib), 112% (inactive); in assay [9] (at 0.313 µM, OCI-P5x cells, with rucaparib 20 µM, 100% = cells with rucaparib alone), 96.8% (active); in assay [9] (at 0.313 µM, OCI-P5x cells, without rucaparib), 90.6% (active). For the same molecule, the viability in assay [9] (at 1.25 µM, OCI-C5x cells, with rucaparib 10 µM, 100% = cells with rucaparib alone) was 97.1% (active); in assay [9] (at 1.25 µM, OCI-C5x cells, without rucaparib), 112% (inactive); in assay [9] (at 1.25 µM, OCI-P5x cells, with rucaparib 20 µM, 100% = cells with rucaparib alone) it was 86.3% (active); in assay [9] (at 1.25 µM, OCI-P5x cells, without rucaparib), 86.9% (active); in assay [9] (at 5 µM, OCI-C5x cells, with rucaparib 10 µM, 100% = cells with rucaparib alone), 2.67% (active); in assay [9] (at 5 µM, OCI-C5x cells, without rucaparib) it was 92.5% (active). The viability is 1.14% (active) in assay [9] (at 5 µM, OCI-P5x cells, with rucaparib 20 µM, 100% = cells with rucaparib alone) and 6.27% (active) in assay [9] (at 5 µM, OCI-P5x cells, without rucaparib).
`O=C(Nc1ccc2[nH]nc(-c3ccncc3)c2c1)[C@@H]1CCN(CC(=O)N2CCN(c3ccc(-c4ncccn4)cc3)CC2)C1`: the AC50 in assay [1] was 1.05 µM (active); in assay [2], 1.48 µM (active); in [3] it was 1.05 µM (active); in assay [4], 0.525 µM (active).
`NC(=O)c1cccc2c(NC(CN3CCC3)c3ccc(Cl)c(C(F)(F)F)c3)ncnc12` (stereo unspecified): the AC50 in assay [1] is 11.8 µM (active); in assay [2], 3.72 µM (active); in assay [3], 2.95 µM (active); in [4], 11.8 µM (active).
A word on the IC50: it is the concentration at which inhibition is half-maximal. Regarding `Fc1cccc(-n2cnc3c(NCc4nc5c(F)c(F)ccc5[nH]4)nc(N4CCOCC4)nc32)c1`, the AC50 was 0.166 µM (active) in assay [1], 0.295 µM (active) in assay [2], 0.332 µM (active) in [3] and 0.209 µM (active) in assay [4]. Further, the IC50 in assay [6] is 525 nM (active).
On to `CC1Oc2cc(cnc2N)-c2c(nn(C)c2C#N)CN(C)C(=O)c2ccc(F)cc21` (stereo unspecified), for which the AC50 in assay [1] was 14.8 µM (active); in assay [2], 6.61 µM (active); in assay [3], 7.42 µM (active). Also, the call in [4] was inactive.
Regarding `CC(C)(O)CS(=O)(=O)Nc1ccc2c(c1)CCN(C(=O)COc1cccnc1)C2`, the AC50 in assay [1] was 0.263 µM (active); in assay [2], 0.0372 µM (active); in assay [3], 0.0833 µM (active); in [4] it was 0.0468 µM (active).
As for `O=c1cc(N2CCOCC2)oc2c(-c3ccc4c(c3)OCCO4)csc12`, the AC50 in assay [1] is 5.25 µM (active); in assay [2], 6.61 µM (active); in assay [3], 8.33 µM (active); in assay [4], 7.42 µM (active).
